High-throughput results (PubChem BioAssay)
ALOX12 inh: Primary qHTS assay for inhibitors of human arachidonate 12S-lipoxygenase (ALOX12): Round 2; purified 12hLO, xylenol orange hydroperoxide absorbance; Potency, µM (series often up to 108 µM), for inactives: at the highest dose activity change, negative = inhibition, actives largely listed as inhibitors; 1.1% of 580,000 active; Polyunsaturated fatty acid lipoxygenase ALOX12 (Homo sapiens), P18054
Target sequence (P18054 whole entry, looked up): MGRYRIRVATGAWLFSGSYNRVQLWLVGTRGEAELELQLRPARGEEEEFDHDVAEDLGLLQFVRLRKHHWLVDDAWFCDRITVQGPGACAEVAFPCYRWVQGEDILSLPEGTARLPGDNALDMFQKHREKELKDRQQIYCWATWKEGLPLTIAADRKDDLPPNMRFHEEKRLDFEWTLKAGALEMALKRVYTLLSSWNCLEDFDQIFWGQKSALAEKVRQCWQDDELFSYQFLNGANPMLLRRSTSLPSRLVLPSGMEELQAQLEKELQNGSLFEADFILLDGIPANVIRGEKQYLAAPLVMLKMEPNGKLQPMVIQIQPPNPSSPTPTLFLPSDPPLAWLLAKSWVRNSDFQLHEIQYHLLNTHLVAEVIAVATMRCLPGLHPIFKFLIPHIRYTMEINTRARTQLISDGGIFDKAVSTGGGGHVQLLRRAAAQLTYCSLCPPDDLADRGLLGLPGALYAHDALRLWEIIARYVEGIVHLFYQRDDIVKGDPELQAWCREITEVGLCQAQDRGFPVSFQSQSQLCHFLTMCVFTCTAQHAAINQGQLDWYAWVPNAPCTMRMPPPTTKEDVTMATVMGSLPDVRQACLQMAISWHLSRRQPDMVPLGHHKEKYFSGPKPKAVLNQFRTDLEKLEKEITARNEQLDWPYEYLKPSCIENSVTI
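Purified human 12hLO at 150 nM in 25 mM Hepes, 0.01% Triton X-100, pH 7.0, preincubated 15 min at room temperature with compound. Reaction started with 40 uM arachidonic acid, 30 min at room temperature. Hydroperoxide measured by Fe-xylenol orange, 573/405 nm absorbance ratio.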
ELG1 repair inh: qHTS screen for small molecules that inhibit ELG1-dependent DNA repair in human embryonic kidney (HEK293T) cells expressing luciferase-tagged ELG1; 2.3% of 330,000 active; AID 504467, 2011; Potency, µM (top dose mostly 46.1 µM), inactives show at the top dose activity change, negative = inhibition, actives largely listed as inhibitors; HEK293T ELG1-luciferase reporter, luminescence, 16 h; DNA damage induced by 5-fluorouridine; also: nearly all actives have a fitted effect of over 55% in size
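In this reporter screen, reduction of luminescence relative to DMSO vehicle indicated activity. Compounds and 5-fluorouridine were added together to 2,000 cells per well, incubated for 16 hr at 37 °C, then developed with ONE-Glo.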
RORgamma inh: qHTS for inhibitors of ROR gamma transcriptional activity. Drosophila S2 Gal4-RORgamma UAS-luciferase reporter, 20 h. 5.4% of 310,000 active. Potency, µM (top dose mostly 53.6 µM), inactives show at the top dose activity change, negative = inhibition, actives largely listed as inhibitors. Nuclear receptor ROR-gamma (Mus musculus), P51450; also: nearly all actives have a fitted effect of over 60% in size
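Using a luciferase readout, inhibitors were identified by reduced reporter activity in Drosophila cells coexpressing a copper-inducible Gal4–ROR gamma fusion and UAS-driven Photinus luciferase, incubated 20 hr after 700 uM copper sulfate.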
DT40 TDP1 CPT: qHTS for Inhibitors of human tyrosyl-DNA phosphodiesterase 1 (TDP1): qHTS in cells in presence of CPT | chicken DT40 Tdp1-/-;hTDP1 cells + 20 nM CPT, ATP luminescence, 48 h | Potency, µM (doses to about 46.2 µM), for the others: top-dose activity change, negative = growth inhibition, usual class: inhibitors | 12% of 420,000 active | AID 686979, 2013; also: nearly all actives have a fitted effect of over 55% in size
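Chicken DT40 Tdp1-/- cells stably complemented with human TDP1 were seeded at 400 cells/well in medium containing 20 nM camptothecin, exposed to pin-transferred compounds, and grown at 37 °C for at least 48 hr. Viability was read as ATP luminescence.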
TDP1 cell noCPT: qHTS for Inhibitors of human tyrosyl-DNA phosphodiesterase 1 (TDP1): qHTS in cells in absence of CPT. 15% of 420,000 active. Potency, µM (series often up to 46.2 µM), without a hit: at the highest dose activity change, negative = growth inhibition, actives largely listed as inhibitors. DT40 Tdp1-/- hTDP1 cells, no CPT, ATP luminescence, 48 h; also: nearly all actives have a fitted effect of over 55% in size
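Seeded 400 DT40-hTDP1 cells/well (vehicle DMSO, no 20 nM CPT); pinned compounds; ≥48 hr at 37 °C; CellTiter-Glo luminescence as viability measure.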
VP16 counter: VP16 counterscreen qHTS for inhibitors of ROR gamma transcriptional activity; Drosophila S2 Gal4-VP16 UAS-luciferase, luminescence, 20 h; Potency, µM (top dose mostly 53.6 µM), inactives show top-dose activity, negative = inhibition, actives largely listed as inhibitors; 3.5% of 310,000 active; AID 2546, 2010;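 also: Gal4-VP16 expression switched on by copper sulfate through the metallothionein promoter; nearly all actives have a fitted effect of over 50% in size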
* = called active by the depositor; ? = inconclusive; · = no result shown; [ ] = dose if it differs, or a comment. A selection: hits, their analogues and other compounds. The true share with any hit is near 15%. Calls follow the shape of the dose curve; as a rule, active = well fitted curve in the direction sought with a large enough effect; inconclusive = small, poorly fitted or top-dose-only effect, or another doubt; inactive = no such curve, though single readings can be large; an effect the other way counts as inactive or inconclusive. % is scaled to controls: 0 for no effect and ±100 for the full control effect; potency is read from the fitted curve at half-maximal effect.

SMILES	ALOX12 inh	ELG1 repair inh	RORgamma inh	DT40 TDP1 CPT	TDP1 cell noCPT	VP16 counter
COc1ccc(C(=O)NC(=S)N(Cc2ccccc2)Cc2ccccc2)cc1	35µM*	?	0.16µM*	16µM*	9.2µM*	0.56µM*
Oc1c(Cl)cc(Oc2cc(Cl)c(O)c(CN3CCOCC3)c2)cc1CN1CCOCC1	-12%	·	·	2%	?	·
Cc1ccccc1Nc1nc(-c2ccccc2)c(C(=O)Nc2cccnc2)s1	0%	23µM*	?	?	?	-17%
O=C(Cc1cccs1)NNC(=S)NCc1ccc(Cl)cc1	?	7%	4µM*	-7%	-21%	-15%
Cc1cccc2c(C(=O)NC3CC3)cc(-c3cccnc3)nc12	11%	·	·	·	·	·
CCN(CC(=O)N1CCN(Cc2ccccc2)CC1)S(=O)(=O)c1ccccc1	-7%	-3%	-6%	-22%	?	-7%
CCN(CC)C(=O)c1oc2ccc(S(=O)(=O)N3CCCCCC3)cc2c1C	0%	-27%	33%	?	23µM*	-13%
CC(Nc1nc(N2CCCCC2)nc2ccccc12)c1ccccc1 (configuration not stated)	?	?	?	?	23µM*	-26%
Cc1cc(C)cc(C(=O)Nc2nc3ccccc3[nH]2)c1	-17%	?	6.3µM*	?	23µM*	10µM*
CC(c1ccccc1)N1C(=O)C2C3CCC(C3)C2C1=O (configuration not stated)	-15%	29%	0%	-19%	-13%	-5%
CCC(=O)NC(c1ccccc1Cl)c1c(O)ccc2ccccc12 (configuration not stated)	-16%	-5%	1%	16µM*	?	-8%
O/N=C1\CCSc2ccccc21	21%	·	·	·	·	·
COCCNC(=O)C1(C)CCCN(Cc2cc(-c3ccccc3)on2)C1 (configuration not stated)	-25%	·	·	13µM*	23µM*	·
Cc1cccc(-c2nc3c4ccccc4nc(NCc4ccc(F)cc4)n3n2)c1	-11%	·	·	-4%	-25%	·
Cc1oc2c(C)c3oc(=O)c(CCC(=O)N[C@@H](CC(C)C)C(=O)O)c(C)c3cc2c1C	3%	0%	-39%	-5%	15%	-6%
CCCCNC(=O)CSc1nc(CCC)nc2ccccc12	0%	-10%	-27%	23µM*	23µM*	11%
Cc1ccccc1NC(=O)c1c(C)oc2ccc(O)c(CN3CCOCC3)c12	?	·	·	21µM*	23µM*	·
COc1ccc(CCNC(=O)c2cnc3sc(N4CCCCC4)nn3c2=O)cc1OC	-15%	·	·	23µM*	?	·
O=C(NCCc1csc(-c2ccccc2)n1)c1ccco1	0%	23%	31%	18µM*	?	-11%
COCCn1c(C2CCCCC2)nc2sc3ccccc3c(=O)c2c1=O	-4%	-5%	2%	?	23µM*	-1%
CCOc1cc(=O)n2c(c1C(=O)Nc1ccc(C)cc1Cl)CCCC2	26%	·	·	·	·	·
COc1ccc(C2Cn3cnc(C(=O)N4CCC(C(=O)NCC5CCCCC5)CC4)c3CO2)cc1 (configuration not stated)	10%	·	·	·	·	·
CCOC(=O)C(C)Sc1nc2c(c(-c3cccs3)c1C#N)CCC2 (configuration not stated)	-16%	-14%	?	-26%	?	25µM*
CCOc1cc2c3c(c1)C(C)=CC(C)(C)N3C(=O)C2=O	-15%	-1%	39%	3.3µM*	2.6µM*	-8%
C=CCN(Cc1cccs1)C(=O)c1ccncc1	-10%	·	·	·	·	·
SMILES	ALOX12 inh	ELG1 repair inh	RORgamma inh	DT40 TDP1 CPT	TDP1 cell noCPT	VP16 counter
Cc1nc(-c2ccc(OC3CCN(C(=O)c4[nH]nc5c4COc4ccccc4-5)C3)cc2)no1 (configuration not stated)	0%	·	·	·	·	·
CC(C)OCCCNC(=O)c1c2c(nc3ccccc13)C(=O)N(C1CCCCC1)C2	-2%	·	·	-22%	-23%	·
COc1ccc(C(C(=O)NC2CCCC2)n2c(Cc3cc(F)cc(F)c3)nc3ccccc32)cc1 (configuration not stated)	18%	·	·	?	?	·
O=C(CSc1nnc(NC(=O)c2ccco2)s1)NCc1ccc2c(c1)OCO2	23%	5%	1%	-25%	18µM*	-7%
CC(C)c1nc2ccc(C(=O)NC(C)c3ccccc3)cc2o1 (configuration not stated)	3%	·	·	-26%	?	·
CC(c1ccc(S(C)(=O)=O)cc1)N(C)C(=O)CCc1ncc(-c2ccccc2Cl)o1 (configuration not stated)	19%	·	·	·	·	·
CCOC(=O)N1CCN(Cc2nc3cc(NC(C)=O)ccc3n2CC)CC1	0%	3%	-1%	-8%	-1%	-4%
CN(Cc1ccc2c(c1)OCO2)c1nc(-c2cccnc2)nc2ccccc12	-10%	·	·	·	·	·
COc1cccc(C2CC(=O)N3CN(C4CCCCC4)CSC3=C2C#N)c1 (configuration not stated)	13µM*	·	·	?	?	·
Nc1c(S(=O)(=O)c2cccs2)c2nc3ccccc3nc2n1/N=C/c1cccc(O)c1	0%	18µM*	?	13µM*	?	?
Cn1c(NCc2cccnc2)nc2cc(-c3cccc(C(F)(F)F)c3)sc2c1=O	-8%	·	·	?	?	·
CCCCC(=O)Nc1ccc2nc(N3CCN(CC)CC3)cc(C)c2c1	-58%	·	·	·	·	·
CC(NC(=S)NCCc1ccccc1)c1ccc(C(C)(C)C)cc1 (configuration not stated)	40µM*	·	·	·	·	·
